# According to the supplement of paper PMC6555819:
# Experiments:
# Experiment in all cases: PBM binding z-score (relative to random genomic background probes); higher = stronger binding; sequences stand for … in GC…GCGATTGACAGCGTAGAATGAAGG
# [1] = test system: FXR:RXRa (NR concentration 270 nM, RXRa partner concentration 90 nM)
# Outline: (§1)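 Ligand-free nuclear receptor dimers were applied to custom Agilent 4×180K protein-binding microarrays whose double-stranded probes carried direct-repeat seeds, single-nucleotide variants, half-site ablations and random human genomic background sequences in 34-nt variable regions. Incubation lasted 1 h. Binding z-scores were computed against the random background probes from regression-normalized fluorescence.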
# [2] = test system: LXRa:RXRa (NR concentration 270 nM, RXRa partner concentration 90 nM)
# Outline: as §1
# [3] = test system: LXRa homodimer (NR concentration 270 nM)
# Outline: as §1
# [4] = test system: LXRb:RXRa (NR concentration 270 nM, RXRa partner concentration 90 nM)
# Outline: as §1
# [5] = test system: LXRb homodimer (NR concentration 270 nM)
# Outline: as §1
# [6] = test system: PPARa:RXRa (NR concentration 270 nM, RXRa partner concentration 90 nM)
# Outline: as §1
# [7] = test system: PPARg:RXRa (NR concentration 180 nM, RXRa partner concentration 90 nM)
# Outline: as §1
# [8] = test system: PPARg:RXRa 270nM:90nM, anti-RXR (NR concentration 270 nM, RXRa partner concentration 90 nM)
# Outline: as §1
# [9] = test system: PPARg:RXRa 30nM:10nM, anti-RXR (NR concentration 30 nM, RXRa partner concentration 10 nM)
# Outline: as §1
# [10] = test system: PPARg:RXRa 90nM:30nM, anti-RXR (NR concentration 90 nM, RXRa partner concentration 30 nM)
# Outline: as §1
# [11] = test system: PPARg:RXRa DBDmut IVT, anti-RXR (DBD mutation: RXRa K156A/R161A, NR concentration 270 nM, RXRa partner concentration 90 nM)
# Outline: as §1
# [12] = test system: PPARg:RXRa IVT, anti-PPARg (NR concentration 270 nM, RXRa partner concentration 90 nM)
# Outline: as §1
# [13] = test system: PPARg DBDmut:RXRa IVT, anti-PPARg (DBD mutation: PPARg1 K132A/R137A, NR concentration 270 nM, RXRa partner concentration 90 nM)
# Outline: as §1
# [14] = test system: PPARg DBDmut IVT, anti-PPARg (DBD mutation: PPARg1 K132A/R137A, NR concentration 270 nM)
# Outline: as §1
# [15] = test system: PPARg homodimer (NR concentration 180 nM)
# Outline: as §1
# [16] = test system: PXR:RXRa (NR concentration 270 nM, RXRa partner concentration 90 nM)
# Outline: as §1
# [17] = test system: PXR homodimer (NR concentration 270 nM)
# Outline: as §1
# [18] = test system: RARa:RXR (NR concentration 270 nM, RXRa partner concentration 90 nM)
# Outline: as §1
# [19] = test system: RARa homodimer (NR concentration 270 nM)
# Outline: as §1
# [20] = test system: RARb:RXRa (NR concentration 270 nM, RXRa partner concentration 90 nM)
# Outline: as §1
Sequence,PBM binding z-score [1],PBM binding z-score [2],PBM binding z-score [3],PBM binding z-score [4],PBM binding z-score [5],PBM binding z-score [6],PBM binding z-score [7],PBM binding z-score [8],PBM binding z-score [9],PBM binding z-score [10],PBM binding z-score [11],PBM binding z-score [12],PBM binding z-score [13],PBM binding z-score [14],PBM binding z-score [15],PBM binding z-score [16],PBM binding z-score [17],PBM binding z-score [18],PBM binding z-score [19],PBM binding z-score [20]
TAGCCTAGGTCATTCAGGGGCCAGTATTGAAAGC,4.17,3.5,0.907,3.03,0.763,3.43,1.63,2.22,0.291,1.32,1.67,2.66,-0.277,-0.0243,2.68,2.72,-0.361,3.99,-0.562,3.8
GTACCAAGGTGAATACGTCGTTGATGAGTAGGCG,0.119,-0.0604,-0.411,-0.17,-0.867,0.781,0.854,0.362,0.117,0.456,1.17,1.59,-0.251,-0.137,-0.116,-0.261,-0.456,0.186,0.0524,1.03
CCTAGTTGGTCAAGGTCACAAACGCTATAGGTAC,3.97,3.32,1.64,3.45,0.933,3.93,3.16,3.43,1.09,2.53,2.22,3.73,1.23,1.64,2.99,3.94,1.93,4.17,2.34,4.05
CCTAGTTGGTCAAGGACACACACGCTATAGGTAC,0.477,0.154,0.309,0.44,0.532,0.0552,1.12,0.49,0.287,0.489,1.07,1.39,0.248,-0.0353,0.735,0.0768,0.977,1.06,1.89,1.51
TCTTGTAGATCAGCGGGTTAAGAAAGCTGGCCAA,0.495,0.126,-0.31,0.0907,0.392,0.933,-0.329,1.16,2.52,1.99,1.84,0.55,-0.631,0.232,0.0922,0.359,-0.369,0.653,-0.539,0.032
TAGCCTAGGTCATTGGCCCAGTATAGTACGCATC,4.84,3.9,1.34,2.45,-0.219,3.53,2.1,2.32,0.439,1.49,1.34,3.13,0.481,-0.598,1.5,1.71,-0.0601,2.29,-0.585,3.67
TGAATGCGGTTATAAGATCAGGGAACGTTGCAAA,-0.202,-0.262,-0.342,-0.407,-0.259,-0.272,-0.0336,0.0368,0.119,-0.242,-1.13,0.042,0.512,0.235,0.329,-0.103,0.0437,-0.0387,-0.0517,0.025
ACTAGCAGGCCAAGTTTGGGTCACTCTAACAAAG,0.184,-0.0297,-0.399,0.217,-0.928,1.03,-0.172,0.0985,-0.547,-0.605,0.86,1.15,-0.869,-1.06,0.634,0.8,-0.149,1.57,-0.645,1.91
CGTCCAAGGTCAGCAGGTCAGTGACAGCGACGTG,5.75,3.99,0.47,2.99,-0.142,4.63,3.93,4.53,1.26,2.97,3.56,3.56,-0.271,-0.196,4.58,3.79,0.701,5.22,2.42,5.27
CCTCGGAGGACAACAGGAGGTCAGTGCTGCCAGA,0.821,1.62,1.58,1.15,-0.378,1.62,0.333,0.375,-0.857,-0.495,-0.0147,0.469,-1.04,-1.78,0.702,1.78,0.131,2.05,0.116,2.92
CTACCAAGGTGAATAAGGTCGTTGATTACTATTC,1.18,1.3,0.402,1.58,-0.326,2.22,0.631,1.01,0.203,0.602,1.82,2.39,0.0322,-0.387,0.714,2.37,2.32,2.44,0.949,1.71
ACGAGTTGGTCAGCTGAGGTCACACACAATTCGG,3.59,3.08,1.81,3.17,-0.229,3.6,1.64,2.17,0.283,1.3,0.74,1.98,-0.0405,0.48,2.66,5.43,2.1,4.82,0.588,3.59
CGTCCAAGGTCAGAGGAGGTCAGTGAAGACAGAT,6.02,5.57,2.4,4.09,-0.0595,4.82,3.53,3.88,0.854,2.48,1.93,3.41,0.0529,-0.477,3.97,6.58,2.7,5.37,1.91,5.22
TGAATGAGGTTATAGATCAGGGAACGTGGCGTCG,1.56,1.48,-0.163,0.762,0.262,2.84,2.57,3.62,2.18,3.73,1.18,1.89,1.37,0.361,1.11,0.894,0.211,1.58,0.661,1.34
GCGACTGGGGCATCAGCAGGTTACCTTAACTTAA,-0.0462,-0.17,-0.509,0.761,-0.96,1.16,0.496,0.878,-0.313,0.578,3.64,3.03,-1.1,-0.949,0.152,0.367,-0.375,0.558,-0.549,0.828
